A selection: hits, their analogues and other compounds. The true share with any hit is near 4.4%.
TRHR agonist: qHTS for Small Molecule Agonists and Allosteric Enhancers of Human TRH Receptor: Primary Screen for Agonists; activation, % at 2 µM; Thyrotropin-releasing hormone receptor (Homo sapiens), P34981; AID 493084, 2011; TRHR cells, calcium flux fluo-8, FDSS agonist mode; 0.18% of 360,000 active; note: 0% is about no effect
Target sequence (P34981 whole entry, looked up): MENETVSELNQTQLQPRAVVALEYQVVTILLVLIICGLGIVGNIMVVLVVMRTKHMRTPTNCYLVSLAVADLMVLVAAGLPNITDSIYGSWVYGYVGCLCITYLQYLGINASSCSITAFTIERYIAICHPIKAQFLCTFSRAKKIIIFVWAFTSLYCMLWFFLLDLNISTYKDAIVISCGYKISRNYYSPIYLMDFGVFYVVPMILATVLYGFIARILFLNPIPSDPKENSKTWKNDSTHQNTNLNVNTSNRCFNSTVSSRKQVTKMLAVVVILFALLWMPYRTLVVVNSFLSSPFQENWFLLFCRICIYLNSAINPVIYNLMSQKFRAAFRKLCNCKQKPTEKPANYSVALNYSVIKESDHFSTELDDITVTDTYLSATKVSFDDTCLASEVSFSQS
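In this calcium-flux screen, cells bearing human TRHR are dye-loaded with fluo-8, baselined for 10 cycles, then exposed to library compounds; positive kinetic calcium responses during the agonist phase mark hits, with TRH as control.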
D1 antag: Antagonist of Human D 1 Dopamine Receptor: qHTS | D(1A) dopamine receptor (Homo sapiens), P21728 | HEK293 TREx D1 cells, calcium flux, dopamine EC80; stronger effect = lower value | activity change, negative = inhibition, % at 10 µM | 3.2% of 360,000 active | AID 504652, 2011; in the data active = activity change below about -30%; note: % is set by controls: 0 for no effect and ±100 for the full control effect
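Allosteric or orthosteric antagonism assessed as attenuation of the calcium response to EC80 dopamine, added 180 s after compound, in induced HEK293 Trex D1 cells loaded with no-wash calcium dye.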
USP1 inh: Inhibitors of USP1/UAF1: Primary Screen | Ubiquitin carboxyl-terminal hydrolase 1 (Homo sapiens), O94782 | recombinant USP1/UAF1, Ub-Rhodamine cleavage fluorescence | Potency, µM (series often up to 57.1 µM), for the others: at the top dose activity change, negative = inhibition, hits mostly inhibitors | 0.23% of 390,000 active | AID 743255, 2014; active = well fitted inhibition curve with a large enough effect; inconclusive = small, poorly fitted or top-dose-only effect; inactive = no such curve, though single readings can be large or run the other way; note: potency is the fitted concentration of half-maximal effect; % is set by controls: 0 for no effect and ±100 for the full control effect; nearly all actives have a fitted effect of over 60% in size
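Step one: compound is pinned into 1nM USP1/UAF1 in HEPES pH 7.8 buffer with TCEP. Step two: 15 min room-temperature incubation. Step three: Ub-Rho (150nM final) starts cleavage, tracked by fluorescence over six one-minute reads.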
TRHR PAM: qHTS for Small Molecule Agonists and Allosteric Enhancers of Human TRH Receptor: Primary Screen for Enhancers. AID 493056, 2011. TRHR cells, fluo-8 calcium fluorescence, EC20 TRH enhancement. enhancement, % at 2 µM. Thyrotropin-releasing hormone receptor (Homo sapiens), P34981. 0.66% of 360,000 active; in the data active = enhancement above about 30%; note: 0% is about no effect
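TRHR-expressing cells loaded with fluo-8 calcium dye were read kinetically (ex 480/em 530) during compound addition, then stimulated with an EC20 of TRH (10 nM final). Enhancement of the Gq-mediated intracellular calcium response was scored.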
D1 PAM: Potentiators of Human D1 Dopamine Receptor: qHTS; D(1A) dopamine receptor (Homo sapiens), P21728; HEK293 TREx D1 cells, calcium flux, dopamine EC20 potentiation; potentiation, % at 10 µM; 0.036% of 360,000 active; AID 504651, 2011; in the data active = potentiation above about 30%; note: 0% is about no effect
D1 ag: Allosteric Agonists of the Human D1 Dopamine Receptor: qHTS; activation, % at 2 µM; D(1A) dopamine receptor (Homo sapiens), P21728; HEK293 T-REx D1 cells, calcium flux, agonist mode; AID 504660, 2011; 1% of 360,000 active; note: 0% is about no effect
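Inducible HEK293 T-REx D1 cells, force-coupled to calcium signalling, were plated at 4000 cells/well with tetracycline and held overnight at 30 C. After no-wash calcium dye loading, compound-evoked calcium rise over 180 s flagged agonists.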
* hit, by the source's call; ? = inconclusive; · = no result shown. Cut-off read from the data, not from the text of the source, unless noted: active = activation above about 30%; inactive = the rest.

SMILES | TRHR agonist | D1 antag | USP1 inh | TRHR PAM | D1 PAM | D1 ag
COC(=O)Cn1c(=NC(=O)c2nc3ccccc3s2)sc2cc(S(N)(=O)=O)ccc21 | 1 | -14 | -25% | 2 | -10 | 0
CCOc1ccc(-c2oc3ccccc3c(=O)c2O)cc1OCC | 16 | 4 | 3% | 0 | -2 | 7
O=C(CSc1nccc(-c2cccs2)n1)Nc1ccc(F)c(Cl)c1 | 0 | -39* | -24% | -6 | -7 | 2
Cc1cccn2c(=O)cc(COc3ccc(NC(=O)C(C)Oc4ccccc4)cc3)nc12 (configuration not stated) | 0 | -49* | 6% | 4 | -3 | 1
Clc1cccc(-c2ccc(/C=N/n3cnnc3)o2)c1Cl | -1 | -61* | -10% | -2 | -5 | 1
S=C(Nc1cc(Cl)cc(Cl)c1)NC1CCN(Cc2ccccc2)CC1 | 2 | -15 | -13% | -5 | 1 | 19
COc1ccc(-c2cc(-c3cccs3)c(C#N)c(SCC(=O)NCc3ccccc3OC)n2)cc1 | 3 | -36* | -20% | 8 | 3 | 6
CN(CC(=O)NCc1ccc(F)cc1)S(=O)(=O)c1ccc2c(c1)c(=O)n(C)c(=O)n2C | -1 | -3 | -11% | -2 | -7 | 3
COc1cc(C(=O)n2nc(C)cc2C)ccc1O | 0 | 5 | -21% | 38* | -5 | 0
COc1ccc(CNC(=O)C2=CC(c3ccc(C)cc3)=NS(=O)(=O)N2C)cc1 | 0 | -34* | -22% | 10 | -19 | -1
COc1ccc(Br)cc1CNC(=O)CCCn1c(=O)c2cccn2c2cccnc21 | 0 | 8 | -16% | -9 | -2 | 3
Cc1cccc(N(CC(=O)NC2CCCC2)C(=O)CCCC(=O)Nc2ccccn2)c1 | 0 | -34* | -17% | -10 | 4 | 0
Cc1cccc(CSc2nnc(-c3cccs3)n2Cc2ccco2)c1 | -2 | -36* | -10% | -5 | -9 | 9
Cc1sccc1C1C(C#N)=C(N)SC(N)=C1C#N | 4 | -15 | · | -6 | -2 | 14
COCCCn1c(=O)/c(=C\c2ccc(OC(F)F)c(OC)c2)s/c1=C(/C#N)C(N)=O | -1 | -44* | -13% | -2 | -7 | 2
Cc1nn(CC(=O)NCc2cc3ccccc3[nH]2)c(C)c1[N+](=O)[O-] | 0 | -41* | -16% | -5 | -18 | -2
c1ccc(-c2ccccc2OCCCN2CCCCC2)cc1 | 1 | -54* | 1% | 5 | -3 | 15
CCS(=O)(=O)N1CC(=O)N(c2cc(C)cc(C)c2)C(C)(C(=O)NC2CCCCC2)C1 (configuration not stated) | 0 | -12 | -9% | -6 | 0 | -1
CN(Cc1nccs1)C(=O)c1ccc(OC2CCN(CCc3ccccc3)CC2)cc1 | 1 | -54* | -15% | 5 | -11 | 6
Cc1cccc(NC(=S)NC2CC3CCC(C2)N3Cc2ccco2)c1C (configuration not stated) | 1 | -21 | -20% | 8 | -3 | 1
COC(=O)C(C(=O)OC)C(C(=O)OC)C(C(=O)OC)C(=O)OC | 0 | 3 | 0% | -1 | 4 | 1
CC(=O)Nc1ccc(NC(=O)Cn2cc3c(n2)CCCC3)cc1 | 0 | 8 | -1% | -3 | 3 | 1
CCN(CC)S(=O)(=O)c1ccc(N2CCCCC2)c(NC(=O)/C(C#N)=C/c2ccc(OC)cc2)c1 | 0 | 0 | -20% | 2 | 5 | 4
CCC(=O)N1CCC2(CC1)Oc1ccc(F)cc1C(=O)C21CC(c2cccnc2)=NO1 (configuration not stated) | 0 | 9 | -11% | 24 | -4 | 6
CC(=O)c1ccc(OCCOc2ccc([N+](=O)[O-])cc2)cc1 | 0 | -15 | -6% | 12 | -4 | 3
SMILES | TRHR agonist | D1 antag | USP1 inh | TRHR PAM | D1 PAM | D1 ag
CCc1ccccc1NC(=O)CSc1ncccc1C(=O)O | 0 | 3 | -1% | 5 | -1 | -1
COc1ccc(CCN(C)C2CCCN(S(C)(=O)=O)C2)cc1OC (configuration not stated) | 0 | 7 | 1% | -6 | -3 | 3
COC(=O)c1ccccc1NC(=O)Cn1cnc2cc(C)c(C)cc21 | 0 | -16 | -12% | 0 | -4 | 38*
COc1ccccc1N1CCN(c2nc3c(S(=O)(=O)c4ccc(C)c(C)c4)nnn3c3ccc(Cl)cc23)CC1 | 0 | 6 | 13% | -4 | -4 | 0
COc1ccc(NC(=O)NNC(=O)COc2ccc3cc(Br)ccc3c2)c(OC)c1 | 0 | -32* | -19% | -7 | -1 | 5
O=C(O)c1ccc(-n2cc(C(=O)c3ccccc3O)cn2)cc1 | -3 | -3 | -8% | 8 | -1 | 5
COc1cccc(N2CC(NC(=O)C(=O)c3c[nH]c4ccccc34)CC2=O)c1 (configuration not stated) | 0 | -35* | -3% | -1 | -3 | 2
Clc1ccc(/C=C\c2nccc3c2[nH]c2ccccc23)cc1 | 0 | -6 | -21% | -4 | -3 | 0
CN(C)CCCNS(=O)(=O)c1ccc(Oc2ncc(C(F)(F)F)cc2Cl)cc1 | -1 | -17 | -21% | 5 | -7 | 61*
COCCNC(=O)c1cn(C)c2ccc(S(=O)(=O)N3CCCC3)cc2c1=O | 1 | -31* | -15% | 5 | 1 | 4
COc1cc(NS(=O)(=O)c2ccc(NC(=O)c3ccc(Cl)cc3Cl)cc2)nc(OC)n1 | 0 | 6 | 1% | -2 | 0 | -2
COCCN(C(=S)Nc1ccccc1OC)C1CCN(C(C)=O)CC1 | 0 | -35* | -11% | 10 | -5 | 1
CCN1CCN(c2ncc3c(n2)CCN(Cc2ccc(Br)s2)C3)CC1 | 0 | 0 | -4% | 0 | 0 | 12
CSc1ccc(CNC(=O)c2sc3ncnc(N(C)C4CCCCC4)c3c2C)cc1 | 0 | -15 | -16% | 1 | -3 | 2
Cc1cc(C)n(CC(O)CN(c2ccccc2)S(=O)(=O)c2ccccc2)n1 (configuration not stated) | 0 | 3 | 0% | -5 | -2 | 2
CC1CCCN(C(=O)C2CCN(S(=O)(=O)c3cccc4nsnc34)CC2)C1 (configuration not stated) | 0 | -6 | -21% | -8 | -4 | 1

Bioassay records from PubChem.
